Results as given in PubChem BioAssay (NCATS).
Results filed as inconclusive are left out. Calls of active or inactive are those of the source. Calls come from the whole dose curve; as a rule, active = well fitted inhibition curve with a large enough effect; inconclusive = small, poorly fitted or top-dose-only effect; inactive = flat fitted curve, though single readings scatter.

Key:
CRL-7250 = normal cell line; test: Cytotoxic Profiling of Annotated Libraries Using Quantitative High-Throughput Screening (AID 1296008); conditions: Five cell lines viability, CellTiter-Glo ATP luminescence, 48-72 h; max response: hits give low values; note: potency is the fitted concentration of half-maximal effect
Outline: (§1)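 Compounds were pin-transferred onto cells and incubated 48 or 72 hr at 37 degree Celsius, 95% humidity. CellTiter-Glo was added, plates sat 10 min at room temperature, then ATP-coupled luminescence was imaged as the viability read-out.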

HEK293 = test: as above; conditions: Five cell lines viability, CellTiter-Glo ATP luminescence, 48-72 h; max response: hits give low values
Outline: as §1

KB-3-1 = test: as above; conditions: Five cell lines viability, CellTiter-Glo ATP luminescence, 48-72 h; max response: hits give low values
Outline: as §1

HaCat [1] = test: as above; conditions: Five cell lines viability, CellTiter-Glo ATP luminescence, 48-72 h; max response: hits give low values
Outline: as §1

NIH3T3 = test: as above; conditions: Five cell lines viability, CellTiter-Glo ATP luminescence, 48-72 h; max response: hits give low values
Outline: as §1

HACAT [2] = test: qHTS assay to identify novel small-molecules to repurpose for Merkel cell carcinoma treatment (AID 1296009); conditions: MCC and control cell lines, CellTiter-Glo viability, 72 h; series mostly up to 44.8 µM
Outline: (§2)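 qHTS format: cells treated with library compounds in DMSO across 8 (NPC) or 11 (MIPE) concentrations. Readout after 72 hr at 37 degree celsius was CellTiter-Glo luminescence.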

MCC-13 = test: as above; conditions: MCC and control cell lines, CellTiter-Glo viability, 72 h; series mostly up to 46 µM
Outline: as §2

MCC-26 = test: as above; conditions: MCC and control cell lines, CellTiter-Glo viability, 72 h; series mostly up to 46 µM
Outline: as §2

MKL-1 = test: as above; conditions: MCC and control cell lines, CellTiter-Glo viability, 72 h; series mostly up to 46 µM
Outline: as §2
% is set by controls: 0 for no effect and ±100 for the full control effect.
Note: nearly all actives have a fitted effect of over 60% in size.

Cc1ccc(NC(=O)c2ccc(CN3CC[C@H](N(C)C)C3)c(C(F)(F)F)c2)cc1Nc1nccc(-c2cncnc2)n1
inactive: max response (CRL-7250) -22.1% | max response (KB-3-1) -1.65%
active: Potency (HEK293) 5630 nM

O=C(O)c1c(O)c(-c2ccccc2)nc2ccccc12
inactive: outcome (CRL-7250) | max response (HEK293) -11.2% | outcome (HaCat [1]) | outcome (NIH3T3) | Potency (HACAT [2]) | outcome (MCC-13) | outcome (MCC-26) | Potency (MKL-1)

COc1cc(Nc2nc3c(s2)CCCC3c2ccc(F)cc2)ccc1-n1cnc(C)c1 (stereo unspecified)
active: Potency (CRL-7250) 14600 nM | Potency (HEK293) 11600 nM | Potency (KB-3-1) 18400 nM

CC(=O)NC1=NN(C(C)=O)C(C)(c2ccccc2)S1 (stereo unspecified)
active: Potency (HEK293) 4110 nM | Potency (KB-3-1) 5170 nM
inactive: max response (CRL-7250) -15.8%

Cn1c(=O)n(-c2ccc(C(C)(C)C#N)cc2)c2c3cc(C#Cc4cccnc4)ccc3ncc21
active: Potency (CRL-7250) 22.4 nM | Potency (HEK293) 89.3 nM | Potency (KB-3-1) 142 nM | Potency (NIH3T3) 200 nM

CC[C@H](CO)Nc1nc(NCc2ccc(-c3ccccn3)cc2)c2ncn(C(C)C)c2n1
active: Potency (CRL-7250) 92 nM | Potency (HEK293) 206 nM | Potency (KB-3-1) 116 nM | Potency (NIH3T3) 517 nM

C[C@@H]1CN(Cc2ccccc2)C[C@H]1c1nc2c(cnn2C2CCOCC2)c(=O)[nH]1
inactive: max response (CRL-7250) -0.22% | max response (HEK293) 2.89% | max response (KB-3-1) 2.05% | max response (NIH3T3) -13.9%

CC(O)/C=C/C1OC(=O)CC1Nc1ccc(C(=O)O)cc1 (stereo unspecified)
inactive: max response (CRL-7250) -10.3% | max response (HEK293) -8.85% | max response (KB-3-1) 5.7% | outcome (NIH3T3)

COc1ccc(CCO[C@@H]2CCCC[C@H]2N2CC[C@@H](O)C2)cc1OC
inactive: max response (CRL-7250) -6.87% | max response (HEK293) 2.72% | max response (KB-3-1) 4.12% | outcome (NIH3T3)

CCOCCn1nc(CC)c2nc(N3CCC(C(=O)O)CC3)nc(Nc3cc(C)ccn3)c21
inactive: max response (CRL-7250) -0.41% | max response (HEK293) -20% | max response (KB-3-1) -10.2% | max response (NIH3T3) 3.17%

Cc1cc(O)c(-c2ccc([C@@H](C)CN(C)C)cc2)c2c1[nH]c(=O)c1sccc12
active: Potency (CRL-7250) 116 nM | Potency (HEK293) 25.9 nM | Potency (KB-3-1) 46.1 nM | Potency (NIH3T3) 231 nM

Nc1nc2c(c(=O)[nH]1)C[C@@H](CCc1ccc(C(=O)N[C@@H](CCC(=O)O)C(=O)O)cc1)CN2
active: Potency (CRL-7250) 116 nM | Potency (HEK293) 206 nM | Potency (KB-3-1) 58 nM | Potency (NIH3T3) 103 nM

CCCC1(c2ccccc2)NC(=O)N(CC(=O)N(C)Cc2c(F)cccc2Cl)C1=O (stereo unspecified)
inactive: max response (CRL-7250) -1.75% | max response (HEK293) -6.56% | max response (KB-3-1) -1.57% | max response (NIH3T3) -2.22%

CC(=O)OC[C@@]12C(=O)C[C@@H](C)[C@]3(C[C@@H](c4ccoc4)O[C@H]3OC(C)=O)[C@H]1CCC[C@]21CO1
inactive: max response (CRL-7250) -15.6% | max response (HEK293) -5.69% | max response (KB-3-1) -1.02% | max response (NIH3T3) 3.02%

CCOC(=O)CCN(C(=O)c1ccc2c(c1)nc(CNc1ccc(C(=N)N)cc1)n2C)c1ccccn1
inactive: max response (CRL-7250) 2.71% | max response (HEK293) -11% | max response (KB-3-1) -6.67% | max response (NIH3T3) -4.58%

CNC(=O)c1cccc(-c2ccc3c(N4CCOC[C@@H]4C)nc(N4CCOC[C@@H]4C)nc3n2)c1
active: Potency (CRL-7250) 580 nM | Potency (HEK293) 366 nM | Potency (KB-3-1) 326 nM | Potency (NIH3T3) 1300 nM

Nc1nccn2c(C3CCC(C(=O)O)CC3)nc(-c3cc4cccc(Cl)c4[nH]3)c12 (stereo unspecified)
active: Potency (CRL-7250) 1460 nM | Potency (HEK293) 5170 nM | Potency (KB-3-1) 1840 nM | Potency (NIH3T3) 7310 nM

CCN1CCN(Cc2ccc(NC(=O)Nc3ccc(Oc4cc(NC)ncn4)cc3)cc2C(F)(F)F)CC1
active: Potency (CRL-7250) 25900 nM | Potency (KB-3-1) 6510 nM
inactive: max response (HEK293) -109% | max response (NIH3T3) -75.2%

Nc1ncnc2c([C@@H]3N[C@H](CO)[C@@H](O)[C@H]3O)c[nH]c12
inactive: max response (CRL-7250) -1.11% | max response (HEK293) 1.17% | max response (KB-3-1) 5.62% | max response (NIH3T3) -4.07%

COc1ccc(C2(O)c3ccccc3NC(=O)C2O)cc1 (stereo unspecified)
inactive: max response (CRL-7250) 0.154% | max response (HEK293) -5.12% | outcome (KB-3-1) | outcome (NIH3T3)

c1cc(OCCCN2CCCCC2)ccc1CN1CCCCC1
inactive: max response (CRL-7250) -3.26% | max response (HEK293) -18.4% | max response (KB-3-1) -5.63% | outcome (NIH3T3)

COc1cc2c3c(cc4ccccc4c3c1O)NC2=O
inactive: max response (CRL-7250) 4.86% | max response (HEK293) -10.3% | outcome (KB-3-1) | outcome (NIH3T3)

C=C1C(O)C(O)C2(CC3C(C)=CCC4C(C)(CO)CCCC34C)OC2C1O (stereo unspecified)
inactive: max response (CRL-7250) -2.93% | max response (HEK293) -13.5% | max response (KB-3-1) -3.07% | max response (NIH3T3) -5.46%

CC1(C)CCC2(C(=O)OC3OC(CO)C(O)C(O)C3O)CCC3(C)C(=CCC4C5(C)CCC(O)C(C)(C(=O)O)C5CCC43C)C2C1O (stereo unspecified)
inactive: max response (CRL-7250) 3.57% | max response (HEK293) 4.09% | max response (KB-3-1) 1.65% | max response (NIH3T3) 0.934%

O=C1OCc2cc3cccc(O[C@@H]4O[C@H](CO)[C@@H](O)[C@H](O)[C@H]4O)c3c(O)c21
inactive: max response (CRL-7250) 3.34% | max response (HEK293) -24.4% | outcome (KB-3-1) | max response (NIH3T3) 0.153%
